# Results taken from the supplement of paper PMC10849652.
# Of roughly 7,900 targets only a part is listed; those with a hit were picked by preference. About 0.6% of all pairs of compound and target were hits.
# Compound: CNC(=O)C1=CC=CC=C1NC2=NC(=NC=C2Cl)NC3=C(C=C(C=C3)N4CCOCC4)OC
# Assay: log2 fold change, soluble protein after heating vs DMSO (PISA); higher = thermal stabilisation; K562 cells, 10 uM, 30 min; active = over 0.2 and 3.5 SD of the protein, either way, in both replicates (recomputed)
# Outline: (§1)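 For each measurement, 10 μM compound was applied for 30 min to K562 cells at 2×10^6 cells/mL. Aliquots were heated for 3 min across 48°C-58°C, pooled, and extracted in PBS with 0.5% NP-40 at 4°C; the supernatant after 21,000xg for 90 min was soluble protein. This was quantified by TMTpro 16plex LC-MS/MS with channel sums equalised, and thermal stability was reported relative to control samples from duplicates, on a log2 fold-change scale.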
# Sequence of UniProt O75251 (O75251 whole entry, looked up): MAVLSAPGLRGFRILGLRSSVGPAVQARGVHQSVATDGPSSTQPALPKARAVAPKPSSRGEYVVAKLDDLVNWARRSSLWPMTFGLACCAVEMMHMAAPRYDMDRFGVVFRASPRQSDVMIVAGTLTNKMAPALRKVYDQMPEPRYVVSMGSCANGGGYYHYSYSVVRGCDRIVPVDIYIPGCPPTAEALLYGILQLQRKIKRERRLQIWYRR
# Sequence of UniProt Q13423 (Q13423 whole entry, looked up): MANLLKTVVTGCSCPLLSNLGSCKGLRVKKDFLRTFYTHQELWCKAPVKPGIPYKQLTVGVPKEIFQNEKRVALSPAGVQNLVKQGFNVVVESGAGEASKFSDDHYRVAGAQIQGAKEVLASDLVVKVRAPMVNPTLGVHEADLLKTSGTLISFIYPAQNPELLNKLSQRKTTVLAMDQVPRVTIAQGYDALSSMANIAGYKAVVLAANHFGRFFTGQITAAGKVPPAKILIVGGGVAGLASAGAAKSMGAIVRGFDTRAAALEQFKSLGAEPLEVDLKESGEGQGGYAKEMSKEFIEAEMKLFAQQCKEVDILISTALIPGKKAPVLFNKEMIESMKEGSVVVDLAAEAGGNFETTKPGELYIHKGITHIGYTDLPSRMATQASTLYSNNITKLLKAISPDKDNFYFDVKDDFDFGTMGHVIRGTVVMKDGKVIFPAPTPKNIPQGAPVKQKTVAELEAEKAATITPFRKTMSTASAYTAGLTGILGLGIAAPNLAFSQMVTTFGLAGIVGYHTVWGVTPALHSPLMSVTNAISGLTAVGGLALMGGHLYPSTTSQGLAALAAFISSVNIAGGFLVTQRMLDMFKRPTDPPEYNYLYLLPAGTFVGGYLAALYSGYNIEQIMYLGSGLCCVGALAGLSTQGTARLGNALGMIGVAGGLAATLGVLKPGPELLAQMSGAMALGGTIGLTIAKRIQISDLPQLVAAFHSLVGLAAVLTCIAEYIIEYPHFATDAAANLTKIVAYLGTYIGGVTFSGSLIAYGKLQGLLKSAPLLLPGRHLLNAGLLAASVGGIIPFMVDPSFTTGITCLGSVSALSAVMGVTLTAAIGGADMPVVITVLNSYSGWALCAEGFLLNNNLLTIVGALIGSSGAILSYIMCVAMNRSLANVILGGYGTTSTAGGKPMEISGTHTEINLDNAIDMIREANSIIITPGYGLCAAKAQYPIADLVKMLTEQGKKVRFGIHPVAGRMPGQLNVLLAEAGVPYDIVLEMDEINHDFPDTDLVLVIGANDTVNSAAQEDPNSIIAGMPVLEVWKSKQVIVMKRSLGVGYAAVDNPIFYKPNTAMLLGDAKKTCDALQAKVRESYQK
# Sequence of UniProt Q13469 (Q13469 whole entry, looked up): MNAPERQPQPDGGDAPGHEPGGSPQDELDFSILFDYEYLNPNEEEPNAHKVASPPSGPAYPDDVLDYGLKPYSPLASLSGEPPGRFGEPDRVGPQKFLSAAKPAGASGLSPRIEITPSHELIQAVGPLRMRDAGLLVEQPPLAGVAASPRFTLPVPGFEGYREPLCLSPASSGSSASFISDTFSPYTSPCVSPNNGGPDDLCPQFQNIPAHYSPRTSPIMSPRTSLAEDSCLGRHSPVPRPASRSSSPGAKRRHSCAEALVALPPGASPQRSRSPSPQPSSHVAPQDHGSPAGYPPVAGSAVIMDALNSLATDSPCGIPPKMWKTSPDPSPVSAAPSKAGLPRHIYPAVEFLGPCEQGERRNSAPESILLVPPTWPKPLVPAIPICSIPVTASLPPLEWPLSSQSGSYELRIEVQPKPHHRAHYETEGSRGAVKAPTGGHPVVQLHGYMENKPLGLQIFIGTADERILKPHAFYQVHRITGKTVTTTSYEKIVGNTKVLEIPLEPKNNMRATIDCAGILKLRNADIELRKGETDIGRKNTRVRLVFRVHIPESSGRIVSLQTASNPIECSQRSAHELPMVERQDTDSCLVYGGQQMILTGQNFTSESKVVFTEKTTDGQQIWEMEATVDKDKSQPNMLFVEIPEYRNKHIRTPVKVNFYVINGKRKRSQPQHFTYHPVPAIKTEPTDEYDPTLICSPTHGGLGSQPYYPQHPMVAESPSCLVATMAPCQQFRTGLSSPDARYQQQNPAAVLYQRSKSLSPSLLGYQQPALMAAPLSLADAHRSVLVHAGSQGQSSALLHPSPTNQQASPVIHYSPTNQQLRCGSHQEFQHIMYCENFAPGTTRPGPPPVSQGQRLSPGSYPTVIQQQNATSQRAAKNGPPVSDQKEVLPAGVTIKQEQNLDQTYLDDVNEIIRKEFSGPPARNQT
# Sequence of UniProt Q9H3P2 (Q9H3P2 whole entry, looked up): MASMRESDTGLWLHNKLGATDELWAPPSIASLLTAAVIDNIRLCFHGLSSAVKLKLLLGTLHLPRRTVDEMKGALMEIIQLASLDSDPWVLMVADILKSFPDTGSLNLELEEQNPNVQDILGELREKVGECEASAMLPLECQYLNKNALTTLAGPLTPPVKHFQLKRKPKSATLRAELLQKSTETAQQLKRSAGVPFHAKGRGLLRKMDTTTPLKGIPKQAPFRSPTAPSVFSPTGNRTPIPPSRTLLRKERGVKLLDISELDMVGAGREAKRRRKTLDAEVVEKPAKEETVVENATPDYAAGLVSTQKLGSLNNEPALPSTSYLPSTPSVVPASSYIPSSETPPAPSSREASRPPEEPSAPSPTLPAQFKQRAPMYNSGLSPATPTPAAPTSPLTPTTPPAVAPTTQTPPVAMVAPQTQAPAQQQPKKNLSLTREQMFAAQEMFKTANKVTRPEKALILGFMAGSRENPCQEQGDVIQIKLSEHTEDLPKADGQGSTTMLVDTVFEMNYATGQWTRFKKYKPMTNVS
# Sequence of UniProt Q9BUB5 (Q9BUB5 whole entry, looked up): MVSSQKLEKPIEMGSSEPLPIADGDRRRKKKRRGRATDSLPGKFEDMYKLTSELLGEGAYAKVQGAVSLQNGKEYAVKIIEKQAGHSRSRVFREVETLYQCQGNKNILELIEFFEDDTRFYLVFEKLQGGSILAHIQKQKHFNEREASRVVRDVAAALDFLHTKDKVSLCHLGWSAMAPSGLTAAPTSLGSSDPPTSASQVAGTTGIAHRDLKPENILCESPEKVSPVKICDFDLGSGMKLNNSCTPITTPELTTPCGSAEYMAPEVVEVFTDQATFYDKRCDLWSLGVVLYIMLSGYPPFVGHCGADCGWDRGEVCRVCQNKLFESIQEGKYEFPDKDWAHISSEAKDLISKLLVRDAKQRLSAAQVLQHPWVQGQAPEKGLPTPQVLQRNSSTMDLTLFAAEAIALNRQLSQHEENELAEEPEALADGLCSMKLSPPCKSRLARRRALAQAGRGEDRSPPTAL
# Sequence of UniProt Q9H8H0 (Q9H8H0 whole entry, looked up): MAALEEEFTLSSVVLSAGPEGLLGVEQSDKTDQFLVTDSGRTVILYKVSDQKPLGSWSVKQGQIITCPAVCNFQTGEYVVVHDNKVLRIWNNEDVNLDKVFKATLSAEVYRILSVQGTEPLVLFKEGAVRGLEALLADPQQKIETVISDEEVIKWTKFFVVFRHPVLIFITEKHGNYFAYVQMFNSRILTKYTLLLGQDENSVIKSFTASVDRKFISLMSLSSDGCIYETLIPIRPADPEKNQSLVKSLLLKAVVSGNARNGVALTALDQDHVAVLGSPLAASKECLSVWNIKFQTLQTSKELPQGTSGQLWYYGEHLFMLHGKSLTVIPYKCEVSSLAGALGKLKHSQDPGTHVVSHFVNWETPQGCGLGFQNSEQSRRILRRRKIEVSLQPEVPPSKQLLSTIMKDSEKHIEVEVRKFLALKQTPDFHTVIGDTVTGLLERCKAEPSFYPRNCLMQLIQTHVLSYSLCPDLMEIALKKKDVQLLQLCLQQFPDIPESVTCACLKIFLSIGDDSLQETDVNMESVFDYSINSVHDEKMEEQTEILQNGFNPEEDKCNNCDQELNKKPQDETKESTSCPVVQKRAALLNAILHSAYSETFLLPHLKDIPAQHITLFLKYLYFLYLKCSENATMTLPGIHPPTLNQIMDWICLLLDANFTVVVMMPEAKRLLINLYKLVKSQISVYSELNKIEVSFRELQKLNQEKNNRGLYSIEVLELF
# Sequence of UniProt Q9NRP0 (Q9NRP0 whole entry, looked up): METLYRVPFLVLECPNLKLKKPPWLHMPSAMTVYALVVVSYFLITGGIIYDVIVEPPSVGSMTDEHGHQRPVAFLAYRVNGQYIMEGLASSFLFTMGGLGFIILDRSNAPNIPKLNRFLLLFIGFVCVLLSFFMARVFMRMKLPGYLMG
# Sequence of UniProt Q8WX92 (Q8WX92 whole entry, looked up): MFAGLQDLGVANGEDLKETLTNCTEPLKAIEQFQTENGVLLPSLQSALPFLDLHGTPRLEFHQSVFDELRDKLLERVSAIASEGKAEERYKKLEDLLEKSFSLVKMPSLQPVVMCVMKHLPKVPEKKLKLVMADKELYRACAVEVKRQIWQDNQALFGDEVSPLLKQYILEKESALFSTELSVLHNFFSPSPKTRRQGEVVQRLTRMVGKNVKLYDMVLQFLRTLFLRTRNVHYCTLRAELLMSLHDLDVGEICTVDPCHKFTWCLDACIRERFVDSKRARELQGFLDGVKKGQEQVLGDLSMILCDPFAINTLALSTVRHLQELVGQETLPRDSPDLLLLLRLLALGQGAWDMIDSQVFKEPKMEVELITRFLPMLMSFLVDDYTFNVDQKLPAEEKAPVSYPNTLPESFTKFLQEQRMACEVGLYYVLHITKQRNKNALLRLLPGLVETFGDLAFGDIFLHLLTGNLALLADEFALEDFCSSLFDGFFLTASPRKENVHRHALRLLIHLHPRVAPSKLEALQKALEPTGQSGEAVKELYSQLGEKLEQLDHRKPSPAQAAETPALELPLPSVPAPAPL
# Sequence of UniProt P00846 (P00846 whole entry, looked up): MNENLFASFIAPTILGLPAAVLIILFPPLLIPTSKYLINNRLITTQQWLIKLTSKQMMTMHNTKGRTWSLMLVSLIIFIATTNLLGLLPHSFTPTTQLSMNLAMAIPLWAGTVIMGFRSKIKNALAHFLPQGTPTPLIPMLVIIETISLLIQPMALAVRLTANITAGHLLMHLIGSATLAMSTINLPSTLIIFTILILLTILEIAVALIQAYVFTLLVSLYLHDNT
row,Target,log2 fold change
1,NELFB isoform 2 (UniProt Q8WX92),-0.026 (inactive)
2,MRPL50 (UniProt Q8N5N7),-0.011 (inactive)
3,MRPL46 (UniProt Q9H2W6),0.29 (active)
4,NOP56 (UniProt O00567),-0.067 (inactive)
5,MTHFS (UniProt P49914),0.065 (inactive)
6,MKNK1 (UniProt Q9BUB5),0.038 (inactive)
7,NMNAT1 (UniProt Q9HAN9),-0.121 (inactive)
8,MT-ATP6 (UniProt P00846),-0.018 (inactive)
9,NFATC3 (UniProt Q12968),-0.103 (inactive)
10,NELFA (UniProt Q9H3P2),0.078 (inactive)
11,OSTM1 (UniProt Q86WC4),0.19 (inactive)
12,NDUFS8 (UniProt O00217),-0.037 (inactive)
13,MITD1 (UniProt Q8WV92),-0.146 (inactive)
14,NFX1 (UniProt Q12986),0.014 (inactive)
15,NBN (UniProt O60934),-0.065 (inactive)
16,NDUFS7 (UniProt O75251),-0.038 (inactive)
17,"NA, A0A096LPI6",0.005 (inactive)
18,NSMCE2 (UniProt Q96MF7),0.031 (inactive)
19,NIPSNAP2 (UniProt O75323),0.104 (inactive)
20,MRPS10 (UniProt P82664),-0.034 (inactive)

row,Target,log2 fold change
1,NNT (UniProt Q13423),0.017 (inactive)
2,NEU1 (UniProt Q99519),-0.113 (inactive)
3,NOL11 (UniProt Q9H8H0),0.007 (inactive)
4,MRPS25 (UniProt P82663),-0.021 (inactive)
5,MRPS5 (UniProt P82675),-0.024 (inactive)
6,NMT2 (UniProt O60551),0.146 (inactive)
7,NEDD4L (UniProt Q96PU5),0.068 (inactive)
8,NR2C2 isoform 2 (UniProt P49116),0.005 (inactive)
9,P4HA2 (UniProt O15460),0.003 (inactive)
10,OSTC (UniProt Q9NRP0),0.03 (inactive)
11,NFATC2 (UniProt Q13469),0.007 (inactive)
12,PAFAH1B2 (UniProt P68402),-0.029 (inactive)
13,"NA, A0A0B4J2A0",-0.077 (inactive)
14,OXSM (UniProt Q9NWU1),0.038 (inactive)
15,NDUFA12 (UniProt Q9UI09),-0.027 (inactive)
16,NOP58 (UniProt Q9Y2X3),-0.058 (inactive)
17,MSTO1 (UniProt Q9BUK6),-0.031 (inactive)
18,MRPS27 isoform 2 (UniProt Q92552),0.071 (inactive)
19,MYL12B (UniProt O14950),0.007 (inactive)

# Compound: CNC(=O)c1ccc(Nc2ncc(C(F)(F)F)c(NCc3nccnc3N(C)S(C)(=O)=O)n2)cc1 [defactinib]
# Assay: as above
# Outline: as §1
row,Target,log2 fold change
1,NELFB isoform 2 (UniProt Q8WX92),-0.199 (inactive)
2,MRPL50 (UniProt Q8N5N7),0.04 (inactive)
3,MRPL46 (UniProt Q9H2W6),0.043 (inactive)
4,NOP56 (UniProt O00567),0.375 (inactive)
5,MTHFS (UniProt P49914),-0.053 (inactive)
6,MKNK1 (UniProt Q9BUB5),-0.102 (inactive)
7,NMNAT1 (UniProt Q9HAN9),0.237 (inactive)
8,MT-ATP6 (UniProt P00846),-0.095 (inactive)
9,NFATC3 (UniProt Q12968),-0.208 (inactive)
10,NELFA (UniProt Q9H3P2),-0.094 (inactive)
11,OSTM1 (UniProt Q86WC4),-0.048 (inactive)
12,NDUFS8 (UniProt O00217),-0.009 (inactive)
13,MITD1 (UniProt Q8WV92),0.133 (inactive)
14,NFX1 (UniProt Q12986),0.009 (inactive)
15,NBN (UniProt O60934),-0.159 (inactive)
16,NDUFS7 (UniProt O75251),-0.016 (inactive)
17,"NA, A0A096LPI6",0 (inactive)
18,NSMCE2 (UniProt Q96MF7),-0.06 (inactive)
19,NIPSNAP2 (UniProt O75323),-0.003 (inactive)
20,MRPS10 (UniProt P82664),-0.071 (inactive)

row,Target,log2 fold change
1,NNT (UniProt Q13423),-0.009 (inactive)
2,NEU1 (UniProt Q99519),-0.011 (inactive)
3,NOL11 (UniProt Q9H8H0),0.186 (inactive)
4,MRPS25 (UniProt P82663),-0.072 (inactive)
5,MRPS5 (UniProt P82675),0.068 (inactive)
6,NMT2 (UniProt O60551),-0.016 (inactive)
7,NEDD4L (UniProt Q96PU5),-0.135 (inactive)
8,NR2C2 isoform 2 (UniProt P49116),0.001 (inactive)
9,P4HA2 (UniProt O15460),0.085 (inactive)
10,OSTC (UniProt Q9NRP0),-0.053 (inactive)
11,NFATC2 (UniProt Q13469),-0.14 (inactive)
12,PAFAH1B2 (UniProt P68402),0.022 (inactive)
13,"NA, A0A0B4J2A0",-0.051 (inactive)
14,OXSM (UniProt Q9NWU1),-0.059 (inactive)
15,NDUFA12 (UniProt Q9UI09),-0.037 (inactive)
16,NOP58 (UniProt Q9Y2X3),-0.004 (inactive)
17,MSTO1 (UniProt Q9BUK6),-0.045 (inactive)
18,MRPS27 isoform 2 (UniProt Q92552),-0.012 (inactive)
19,MYL12B (UniProt O14950),-0.036 (inactive)
